Laboratory results reported in PubChem BioAssay.

Assay: FRG1 promoter luciferase signal modulators, primary screen, FRG1 inhibition for FSHD, cell-based, C2C12 myotubes, firefly/Renilla luciferase, luminescence (AID 1084)
Settings: higher = more signal, called active from +8 up or from −8 down

z-score, inactive:
C[C@@]1([C@@H](NS(=O)(=O)c2cccc3cccnc23)c2ccc(-c3ccccc3)cc2)C[C@H]1C1CCCCC1 -0.365, O=C1O[C@H](c2ccccc2)[C@H](c2ccccc2)N2[C@H]1[C@@H](C(=O)N1CCN(c3ncccn3)CC1)[C@]1(C(=O)Nc3ccc(C#CC4(O)CCCCCC4)cc31)[C@H]2c1ccc(O)cc1 0.0132, C=CCC(OC(C)=O)[C@@H]1[C@@H](N(Cc2ccc(-c3ccccc3)cc2)C(=O)Cc2ccc(OC)cc2)c2cc(OCCCO)ccc2N1C(=O)c1ccc2ccccc2c1 (stereo not given in full) -0.808, O=C(NC1CC1)[C@@H]1c2ccccc2C(=O)N(C2CCCCC2)[C@H]1c1ccc(CO)cc1 -0.601, COC(=O)[C@@]1(Cc2ccccc2)[C@H]2c3cc(C(=O)N(C)C)n(Cc4nc5ccccc5[nH]4)c3C[C@H]2CN1C(=O)c1ccccc1 -1.3, C=CCOC(=O)[C@@H]1[C@H]2C(=O)O[C@H](c3ccccc3)[C@H](c3ccccc3)N2[C@H](c2ccc(OCCOC(=O)[C@@H]3C[C@@H]4C(=O)N[C@@H](CC(C)C)C(=O)N4[C@@H]3c3ccc(O)cc3)cc2)[C@@]12C(=O)Nc1ccc(I)cc12 -0.277, COCCOC(=O)N1C(=O)[C@@]2(c3cc(C#CCNC(N)=O)ccc31)[C@H](C(N)=O)[C@H]1C(=O)O[C@H](c3ccccc3)[C@H](c3ccccc3)N1[C@@H]2c1ccc(O)cc1 -0.329, C=CCNC(=O)[C@H]1[C@@H]2C(=O)O[C@@H](c3ccccc3)[C@@H](c3ccccc3)N2[C@@H](c2ccc(OCCO)cc2)[C@]12C(=O)Nc1ccc(C#Cc3ccc(OC)cc3)cc12 0.744, CN1C(=O)C2C=CC(C(O)c3ccc(I)cc3)N(N(c3ccccc3)c3ccccc3)C2C1=O (stereo not given) 0.586, Cc1ccc(S[C@]2(C(=O)NCc3ccccc3)CC(=O)N(Cc3ccccc3Cl)[C@@H]2c2ccc(CO)cc2)cc1 -3.18, C[C@]1(C(=O)O)c2ccccc2C(=O)N(Cc2cc(C(F)(F)F)cc(C(F)(F)F)c2)[C@H]1c1ccc(CO)cc1 0.192, COC(=O)C(CC#Cc1ccc2c(c1)[C@]1(C(=O)N2)[C@H](C(N)=O)[C@H]2C(=O)O[C@H](c3ccccc3)[C@H](c3ccccc3)N2[C@@H]1c1ccccc1OCCO)C(=O)OC 1.69, COC(=O)[C@@]1(Cc2ccc(F)cc2)[C@H]2c3cc(C(=O)N(C)C)n(Cc4ccc(C(F)(F)F)nc4)c3C[C@H]2CN1C(=O)c1ccccc1 -0.909, CCN1C(=O)C2CC(=O)C3C(CN(S(=O)(=O)c4ccc(C)cc4)C3c3ccc(C)cc3)C2C1=O (stereo not given) -0.812, C=C[C@H](OC)[C@@H](O)c1ccc(OC)c(O)c1 0.0137, CCCCCN1CC=CC23O[C@@H]4/C=C\CCCOC(=O)C4[C@H]2C(=O)N(CCCCCO)[C@@H]3C1=O (stereo not given in full) -0.225, CC(C)C[C@H]1NC(=O)CNC(=O)[C@@]23C(=O)N[C@@H](Cc4ccccc4)C2[C@H](C)[C@@]2(C)O[C@H]2C3/C=C/C/C=C\CNC1=O (stereo not given in full) 1.81, C=CCNC(=O)[C@@H]1[C@H]2C(=O)O[C@H](c3ccccc3)[C@H](c3ccccc3)N2[C@H](c2ccc(OCCO)cc2)[C@@]12C(=O)Nc1ccc(C#CCNC(N)=O)cc12 0.243, CC(C)[Si](C#Cc1ccccc1)(O[C@H](c1ccccc1)c1cn(Cc2ccccc2)nn1)C(C)C 0.92, C=C(C(=O)CC[C@@H](OC(=O)c1cccnc1)c1cccc(OCCO)c1)C(C)C 1.2, CCCCN1CC=CC23O[C@@H]4/C=C\CCC(C)OC(=O)C4[C@H]2C(=O)N(CCO)[C@@H]3C1=O (stereo not given in full) -0.093, O=C/C=C/c1ccc(-c2ccccc2)cc1 2.7, COc1cc(CO)cc(I)c1O[C@H]1C=C(C(=O)NCCO)C[C@@H](N(CCN2CCOCC2)C(=O)C2CCCO2)[C@@H]1O (stereo not given in full) 0.104, CC(C)C[C@@H]1NC(=O)[C@H]2C[C@@H](C(=O)O)[C@@H](c3cccc(OCCO)c3)N2C1=O 7.43, COc1cc(Cc2cc3c(c(CCc4ccccc4)n2)[Si](C(C)C)(C(C)C)O[C@H]3c2ccccc2)cc(OC)c1OC -0.149
